Laboratory results taken from ChEMBL document CHEMBL4513216, “Probing the Open Global Health Chemical Diversity Library for Multistage-Active Starting Points for Next-Generation Antimalarials” (ACS Infect Dis, 2020).
The campaign covered roughly 65,000 compounds. About 2,100 (3.2%) showed an effect of 50% or more. The median lay at about -52%. The list comes from a sample in which strong results are over-represented; it also holds similar structures and randomly drawn compounds.

System: Plasmodium falciparum
Assay: Screen against P. falciparum Asexual Blood Stage (ABS), at 5uM
Assay type: functional, Dd2
Details: tested at 5 uM

Which INHIBITION does the source give for `Nc1cc2c(nn1)CCN(C(=O)CCCC1CCCCC1)C2` here?
The INHIBITION was -83.9%.

How did the INHIBITION turn out when `O=C(O)Cn1nc(C2CC2)c2c(-c3ccc(F)cc3)ccnc21` was run?
Its INHIBITION is -143%.

For `Cc1nc(CN2CCc3nc(N4CCCC4)nc(NC(C)C)c3C2)cs1`, which INHIBITION is on record?
Its INHIBITION is 57.3%.

`CN(C)CC1CSCCCN1C(=O)c1ccc(-c2ccccc2)cc1` (stereo not drawn) was tested. Which INHIBITION did it give?
Its INHIBITION is 6.37%.

With `CCN(CC1CN(Cc2ccn(C(C)C)n2)CCO1)c1cccnn1` (stereo not drawn) as the compound, how does the INHIBITION read?
Its INHIBITION is -94%.

Which INHIBITION does the source give for `CCc1ccc(C(=O)N2CCC(Nc3ccc(C)nn3)CC2)o1` here?
The INHIBITION was -100%.

Which INHIBITION does the source give for `COCCn1ccnc1CN1CCc2[nH]cnc2C1c1ccccn1` (stereo not drawn) here?
The INHIBITION was -11.9%.

For `CN(C)S(=O)(=O)N(C)C(c1cccc(F)c1)c1ccccn1` (stereo not drawn), which INHIBITION is on record?
The INHIBITION was -27.6%.

With `N[C@H]1CN(S(=O)(=O)Cc2ccccc2)C[C@@H]1C1CC1` as the compound, how does the INHIBITION read?
Its INHIBITION is 55.5%.

For `Cc1cc(C)cc(C(=O)Nc2cccc(CN3CCCC3C(N)=O)c2)c1` (stereo not drawn), which INHIBITION is on record?
The INHIBITION was -76.3%.

How did the INHIBITION turn out when `Cc1nc(C)n(CC2CCCCN2CC(=O)Nc2c(C)n[nH]c2C)n1` (stereo not drawn) was run?
The INHIBITION was 54.2%.

For `CC(=O)NCCC(=O)NCC1(c2c(F)cccc2F)CCCC1`, which INHIBITION is on record?
Its INHIBITION is -77.3%.

With `COc1ccc(CNC2CCN(c3ccccc3)C2)c(OC)c1OC` (stereo not drawn) as the compound, how does the INHIBITION read?
Its INHIBITION is 55.2%.

With `Cc1noc(C)c1CN1CC[C@@H](OCC2CC2)[C@@H](Cc2ccccc2)C1` as the compound, how does the INHIBITION read?
Its INHIBITION is 26.2%.

With `Cn1c(CCC(=O)N2CCCC3(CC2)CNC(=O)O3)nc2cccnc21` (stereo not drawn) as the compound, how does the INHIBITION read?
Its INHIBITION is -38.1%.

For `Cc1cccc(=O)n1CCC(=O)N1CC[C@](C)(O)[C@H](C)C1`, which INHIBITION is on record?
The INHIBITION was -97.5%.

`Cn1ccnc1CN1C[C@@H](CN2CCC(CO)CC2)[C@@H](CO)C1` was tested. Which INHIBITION did it give?
Its INHIBITION is -1.49%.

With `Cc1cccc(C(=O)N2CCO[C@H]3[C@H](OCCN(C)C)CC[C@@H]32)n1` as the compound, how does the INHIBITION read?
Its INHIBITION is -57.1%.

For `Cc1cc(C)c(C(=O)N2CCCC(O)(CN3CCCC3)C2)cc1C` (stereo not drawn), which INHIBITION is on record?
The INHIBITION was -30.5%.

`Cn1cnc2c(N3CCCC3)nc(C3CCNCC3)cc21` was tested. Which INHIBITION did it give?
Its INHIBITION is -31.4%.

How did the INHIBITION turn out when `COc1ccc2cc(CNCc3c(C)nn(C)c3N(C)C)ccc2c1` was run?
The INHIBITION was 18.6%.

How did the INHIBITION turn out when `O=C(NC1CCC1)[C@@H]1CCO[C@@H]2CCN(CCc3ccccc3)C[C@H]21` was run?
The INHIBITION was 36.5%.

With `CN(C)C(=O)N1CC2(CCNCC2)c2cc(F)ccc21` as the compound, how does the INHIBITION read?
The INHIBITION was -81.2%.

For `CCCNCc1cn(Cc2ccccc2)nc1-c1cccnc1`, which INHIBITION is on record?
The INHIBITION was 60%.

`COCc1cn([C@@H]2c3ccccc3C3(CCNCC3)[C@H]2O)nn1` was tested. Which INHIBITION did it give?
Its INHIBITION is -24.9%.

For `COCC(=O)N1CCN(Cc2cccnc2)c2ncccc2C1`, which INHIBITION is on record?
The INHIBITION was -53.1%.

Which INHIBITION does the source give for `Cn1cc([C@@H]2CN(S(C)(=O)=O)C[C@H]2N)c2ccncc21` here?
Its INHIBITION is 16.8%.

`Cc1cnn(C2CN(CC(O)c3ccccc3)C2)c1` (stereo not drawn) was tested. Which INHIBITION did it give?
The INHIBITION was 40.9%.

With `Cc1cc(C)c(Cn2cncn2)cc1CN1CC[C@@H]2CC[C@H](C1)N2` as the compound, how does the INHIBITION read?
The INHIBITION was 13.3%.

Which INHIBITION does the source give for `CC(C)n1ccnc1CN1CCCN(C(=O)c2cnc[nH]2)CC1` here?
The INHIBITION was 60.4%.

Which INHIBITION does the source give for `Cc1cnc(C)c(Oc2ccc(Cl)c(CN3CCCC3)c2Cl)n1` here?
Its INHIBITION is -31.4%.

For `COC(=O)c1ccc(CN(C)C(=O)c2cnsn2)cc1`, which INHIBITION is on record?
Its INHIBITION is -39.8%.

Which INHIBITION does the source give for `COc1cccc(CNCCc2cc(F)cc3c2OCOC3)c1OC` here?
The INHIBITION was 56.8%.

Which INHIBITION does the source give for `COc1cc(CN(C)Cc2cccnc2)c(SC)cc1OC` here?
Its INHIBITION is -61.6%.

How did the INHIBITION turn out when `CCCNC(=O)c1cc(-c2cnc(N3CCCC3)nc2)cn1C` was run?
The INHIBITION was -151%.

Which INHIBITION does the source give for `CN(C)c1ncccc1CNS(=O)(=O)c1ccc(C(N)=O)cc1` here?
Its INHIBITION is -34.2%.

Which INHIBITION does the source give for `CN(C)C[C@H]1OC[C@@H]2CCN(S(=O)(=O)c3ccc(F)cc3)C[C@@H]21` here?
Its INHIBITION is 50.5%.

Which INHIBITION does the source give for `Cc1csc(N2CCCN(C3Cc4ccccc4C3)CC2)n1` here?
Its INHIBITION is -1.32%.
